# Bioassay records: PubChem BioAssay, several laboratories
# FBA Mtb inh = inhibitors of M. tuberculosis fructose-bisphosphate aldolase | purified M. tuberculosis FBA, fluorescence read-out | inhibition, % at 1 µM | 360,000 compounds, 2.3% hits; in the data active means inhibition above about 27%;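 further: 0% = vehicle and 100% = reference inhibitor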
# Anthrax LF prot = anthrax lethal factor protease inhibition; P15917; multiplex microsphere protease cleavage assay, LF; inhibition, % at 10 µM; 360,000 compounds, 0.12% hits; AID 588501; further: plate controls were buffer without enzyme for full effect and enzyme alone for no effect
# Autofluor counter = flagged as autofluorescent in microsphere protease counterscreen | compound autofluorescence counterscreen, microsphere flow cytometry; stronger effect = higher value | fluorescence intensity (no concentration beside the values) | 360,000 compounds, 3.1% hits; in the data active means fluorescence intensity above about 16000; inconclusive means no clear call, values can overlap the other calls
# BoNT-F LC inh = blocks Botulinum neurotoxin F light chain protease; Multiplex microsphere protease cleavage assay, flow cytometry; inhibition, % at 10 µM; 360,000 compounds, 0.22% hits; AID 588497; in the data active means inhibition above about 35%, passing the limit was not always enough; inconclusive means no clear call, values can overlap the other calls; further: plate controls were buffer without enzyme for full effect and enzyme alone for no effect
# GDH-TPI counter = counter-screen for M. tuberculosis FBA inhibitors: GDH-TPI coupled enzymes; GDH-TPI coupled enzyme counterscreen, NADH absorbance; inhibition, % at 4.8 µM; 360,000 compounds, 1.2% hits; AID 588335; in the data active means inhibition above about 30%;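 further: 0% = DMSO wells and 100% = wells lacking the enzyme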
# BoNT A protease = blocks Botulinum neurotoxin A light chain protease | multiplex microsphere protease substrate cleavage, flow cytometry | inhibition, % at 10 µM | 360,000 compounds, 0.17% hits; further: plate controls were buffer without enzyme for full effect and enzyme alone for no effect
# * marks the source's active call; other numbers are inactive results; ? = inconclusive; . = not tested or not shown; + = active, no number. Rows were chosen to be rich in hits. Some 6.6% of all compounds tested hit in one or more screens of this group. Unless noted, no stated cut-off is given here; in the data, active means inhibition above about 30%; inconclusive means no clear call, values can overlap the other calls; inactive means below that.
SMILES,FBA Mtb inh,Anthrax LF prot,Autofluor counter,BoNT-F LC inh,GDH-TPI counter,BoNT A protease
Cn1c(CNC(=O)c2ccco2)nnc1SCCOc1ccccc1,0.8,-2.0,5663,7.4,-6.7,0.1
O=C(CCCCCn1c(=S)[nH]c2ccccc2c1=O)NCc1ccc2c(c1)OCO2,0.2,-1.6,23096*,-4.1,18.2,-2.9
Cn1c(SCC(=O)Nc2ccc(N3CCOCC3)c(Cl)c2)nnc1C(O)c1ccccc1 (configuration not stated),-0.7,-0.6,7803,0.1,5.2,-0.2
CCCNCCC(c1ccco1)c1ccccc1OC (configuration not stated),1.8,-7.7,16663*,-6.4,1.9,-1.9
O=C(N/N=C/c1c[nH]c2ccccc12)c1ccc(O)c(O)c1,-1.2,-14.6,2980,-34.6,36.1*,-4.6
N=c1c(C(=O)NCc2ccco2)cc2c(=O)n3ccccc3nc2n1CC1CCCO1 (configuration not stated),+,10.0,2436,-14.4,19.8,6.4
CN(C)/C=N/c1nc2nccc(-c3cccs3)n2n1,188.0*,-18.9,14311,-53.2,27.9,-13.1
C/C(=N\O)c1cc(Cl)cc(Cl)c1O,2.5,34.5*,4650,?,7.3,1.6
CN(Cc1cccs1)C(=O)C1CCN(S(=O)(=O)c2ccccc2)CC1,3.2,8.4,6674,-5.5,2.1,0.8
COc1ccc(Cc2c(-c3cccc(Br)c3)nc3ccc(Br)cn23)c(C)c1,1.9,11.6,4327,7.1,.,8.2
N#Cc1cccnc1N1CCN(C(=O)c2ccccc2)CC1,20.1,3.2,3139,-5.6,11.6,-2.1
O=C(N/N=C/c1ccc(O)cc1)c1cccc(N/N=C/c2ccc(O)cc2)c1,-0.8,-3.0,3410,-6.7,36.9*,-0.6
COc1ccc(C(=O)OCC(=O)NCC2CCCO2)cc1 (configuration not stated),1.7,-1.0,2599,-0.1,1.0,0.2
C#CCn1c(O)c(N=NC(=O)C(O)c2ccccc2)c2ccccc21 (configuration not stated),-0.2,-2.9,3714,-1.3,31.2*,0.1
COc1cc(/C=N/Nc2nc3ccccc3s2)cc([N+](=O)[O-])c1O,0.1,-1.9,4792,-0.2,70.0*,-1.1
COc1ccc(CCC(=O)Nc2nnc(C(F)(F)F)s2)cc1,-1.3,9.4,6148,-0.6,-4.2,0.1
COc1ccc(N2CC(C(=O)NCCCN3CCOCC3)CC2=O)cc1 (configuration not stated),2.2,1.4,23842*,2.3,0.0,0.5
COc1cccc(-n2nnc3c(=O)n(CC(=O)NC4CCCC4)cnc32)c1,1.1,0.4,20217*,0.2,-1.2,1.0
CC(C)(C)OC(=O)N1CCC(CNC(=O)c2ccc(F)cc2)CC1,-0.1,0.7,3820,?,-7.2,?
CCCCNC(=O)Nc1ccnn1C1CCCCC1,2.6,-1.8,3100,-5.8,3.8,0.4
CCC(C)(C(=O)NC1CCCCC1)N(CC1CCCO1)C(=O)c1ccccn1 (configuration not stated),-0.7,1.5,25517*,-8.5,1.8,-4.4
CCC(C)(C(=O)NC1CCCC1)N(Cc1ccco1)C(=O)c1ccc2c(c1)OCO2 (configuration not stated),0.3,-4.1,17659*,-1.2,-3.8,-2.4
CC(=O)Nc1c(C(N)=O)oc2ccc(Cl)cc12,1.7,-9.9,6803,-12.1,-4.0,-0.8
CC1CC(=O)N(CC(=O)NCc2ccc3c(c2)OCO3)c2ccccc2S1 (configuration not stated),0.9,-0.9,10183,8.7,2.1,1.1
CC(C)NC(=O)CSc1nc2ccccc2n1-c1ccccc1,-0.2,0.8,22704*,-2.1,0.5,-0.4
CC(C)(C)c1nc2ccccc2c2nnc(SCC(=O)NCc3ccco3)n12,-3.9,-1.2,16855*,-1.1,6.8,-1.4
Cc1cccc(Nc2nc(NCCCN3CCOCC3)nc(N)c2[N+](=O)[O-])c1,-4.8,-1.6,9925,12.2,64.2*,1.9
COc1ccc(/C=N/NC(=O)c2ccc(Cl)c(S(N)(=O)=O)c2)cc1OCC(N)=O,2.1,0.7,4074,-2.5,30.1,-0.7
O=C(Nc1ccc2nn(-c3ccccc3)nc2c1)c1cccnc1,-1.1,-7.4,5109,-10.2,34.6*,-1.7
O=C(CN(Cc1cccs1)C(=O)CNS(=O)(=O)c1ccc(F)cc1)NCc1ccco1,1.4,-0.2,3663,-8.2,10.8,-0.3
